This note sets out measurements from the supplement of paper PMC6897291.

Where a name gives a salt, the structure may show the parent alone.

In the experiment the test system is RIVA. In words: growth inhibition by drug plus 177Lu-lilotomab satetraxetan (1 - RLU/untreated control) (fraction); higher = stronger inhibition. The note with it: 100 nM; time (day): 3; 177Lu-lilotomab satetraxetan 0.5 ug/ml. Put shortly:
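Growth inhibition was calculated from RealTime-Glo RLU against untreated no-drug wells. Values equal 1 − RLU/mean of 48 untreated no-drug wells per plate, read daily from day 3 after 1 h at 37°C. RIVA and U-2932 cells, with or without 18 h pretreatment by a radiolabelled anti-CD37 antibody conjugate (~600 MBq/mg; 0.5 µg/ml RIVA, 1 µg/ml U-2932), were washed and plated at 3,000 cells/well on compound-printed plates at 10/100 nM (RIVA) or 10/1,000 nM (U-2932).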
As to `COc1ccc(S(=O)(=O)Nc2cccnc2Nc2ccc(O)cc2)cc1`, the “growth inhibition by drug plus 177Lu-lilotomab satetraxetan” value (shortened to “growth inhibition”) came to 0.416.

Take `C[C@]12CCC(=O)C=C1CC[C@@H]1[C@@H]2[C@@H](O)C[C@@]2(C)[C@H]1CC[C@]2(O)C(=O)CO` [Hydrocortisone (Cortisol)]: the “growth inhibition” value is 0.101.

`COc1cc(OC2CCN(C)CC2)ccc1Nc1ncc2c(n1)n(C1CCCC1)c(=O)n2C`: the “growth inhibition” value was found to be 0.355.

With `Nc1nc(F)nc2c1ncn2[C@@H]1O[C@H](CO)[C@@H](O)[C@@H]1O` [Fludarabine (Fludara)], the “growth inhibition” value was determined as 0.504.

As to `Nc1nc(Nc2ccc(S(N)(=O)=O)cc2)nn1C(=O)c1c(F)cccc1F`, the “growth inhibition” value amounted to 0.486.

Take `Nc1ncn([C@@H]2O[C@H](CO)[C@@H](O)[C@H]2O)c(=O)n1` [Azacitidine (Vidaza)]: the “growth inhibition” value was 0.241.

As for `COc1cc2nccc(Oc3ccc(NC(=O)NC4CC4)c(Cl)c3)c2cc1C(N)=O` [E7080 (Lenvatinib)], the “growth inhibition” value was 0.364.

With `Nc1ccn([C@@H]2O[C@H](CO)[C@@H](O)[C@@H]2O)c(=O)n1` [Cytarabine], the “growth inhibition” value worked out at 0.655.

Regarding `Nc1cccc2c1C(=O)N(C1CCC(=O)NC1=O)C2=O` (stereo not drawn) [Pomalidomide], the “growth inhibition” value came to 0.439.

Regarding `CN(C)c1nc(N(C)C)nc(N(C)C)n1` [Altretamine (Hexalen)], the “growth inhibition” value was found to be 0.239.

On to `Cc1[nH]c(/C=C2\C(=O)Nc3ccc(S(=O)(=O)N(C)c4cccc(Cl)c4)cc32)c(C)c1C(=O)N1CCN(C)CC1`, for which the “growth inhibition” value was 0.412.

Consider `O=C(O[C@@H]1Cc2c(O)cc(O)cc2O[C@@H]1c1cc(O)c(O)c(O)c1)c1cc(O)c(O)c(O)c1` [(-)-Epigallocatechin gallate], for which the “growth inhibition” value is 0.363.

Take `CCc1c2c(nc3ccc(OC(=O)N4CCC(N5CCCCC5)CC4)cc13)-c1cc3c(c(=O)n1C2)COC(=O)[C@]3(O)CC` [Irinotecan HCl Trihydrate (Campto)]: the “growth inhibition” value was 0.485.

For `S=C(NCc1ccc2c(c1)OCO2)N1CCN(c2ncnc3c2oc2ccccc23)CC1` [Amuvatinib (MP-470)], the “growth inhibition” value came out at 0.641.

In the case of `COc1ccc2c3n(c(=NC(=O)c4cccnc4)nc2c1OC)CCN3`, the “growth inhibition” value was determined as 0.482.

Consider `C#Cc1cccc(Nc2ncnc3cc(OCCOC)c(OCCOC)cc23)c1` [Erlotinib HCl], for which the “growth inhibition” value came out at 0.791.

Regarding `Cc1ccc(-c2cc(C(F)(F)F)nn2-c2ccc(S(N)(=O)=O)cc2)cc1` [Celecoxib], the “growth inhibition” value is 0.373.

Turning to `N#CC[C@H](C1CCCC1)n1cc(-c2ncnc3[nH]ccc23)cn1`, the “growth inhibition” value is 0.269.

On to `CCc1cncnc1N1CCN(Cc2nc3ccc(C(F)(F)F)cc3[nH]2)CC1`, for which the “growth inhibition” value stood at 0.49.

Take `CCN(CC)C(=S)SSC(=S)N(CC)CC` [Disulfiram (Antabuse)]: the “growth inhibition” value came to 0.209.

`CC(C)[C@H](C(=O)Nc1ccc(C(=O)NO)cc1)c1ccccc1`: the “growth inhibition” value was determined as 0.939.

Consider `CC(=O)O[C@]1(C(C)=O)CC[C@H]2[C@@H]3C=C(C)C4=CC(=O)CC[C@]4(C)[C@H]3CC[C@@]21C` [Megestrol Acetate], for which the “growth inhibition” value worked out at 0.497.

For `COc1cc2ncnc(Nc3cccc(Br)c3)c2cc1OC`, the “growth inhibition” value came to 0.349.

With `N#Cc1ccc(C(c2ccc(C#N)cc2)n2cncn2)cc1` [Letrozole], the “growth inhibition” value turned out to be 0.319.

For `CC(=O)c1c(C)c2cnc(Nc3ccc(N4CCNCC4)cn3)nc2n(C2CCCC2)c1=O`, the “growth inhibition” value turned out to be 0.281.

For the compound `COc1cccc2c1C(=O)c1c(O)c3c(c(O)c1C2=O)C[C@@](O)(C(=O)CO)C[C@@H]3O[C@H]1C[C@H](N)[C@H](O)[C@H](C)O1` [Doxorubicin (Adriamycin)], the “growth inhibition” value was 0.869.

With `CC(C)(C)c1[nH]cnc1/C=c1\[nH]c(=O)/c(=C/c2ccccc2)[nH]c1=O` [NPI-2358 (Plinabulin)], the “growth inhibition” value turned out to be 0.955.

For `COc1cc(Nc2ncc3c(n2)-c2ccc(Cl)cc2C(c2c(F)cccc2OC)=NC3)ccc1C(=O)O` [MLN8237 (Alisertib)], the “growth inhibition” value came to 0.754.

Regarding `O=c1[nH]cc(F)c(=O)[nH]1` [Adrucil (Fluorouracil)], the “growth inhibition” value was determined as 0.398.

As to `CC(C)c1ccc(Cn2ccc3c4c(N)nc(NC5CC5)nc4ccc32)cc1`, the “growth inhibition” value was 0.787.

Regarding `CC/C(=C(\c1ccccc1)c1ccc(OCCN(C)C)cc1)c1ccccc1` [Tamoxifen Citrate (Nolvadex)], the “growth inhibition” value stood at 0.78.

As for `Cn1cc(C2=C(c3ccc(Cl)cc3Cl)C(=O)NC2=O)c2ccccc21`, the “growth inhibition” value worked out at 0.465.

Regarding `c1ccc(-c2nn3c(c2-c2ccnc4cc(OCCN5CCOCC5)ccc24)CCC3)nc1`, the “growth inhibition” value came to 0.237.

As to `O=C(NCCS(=O)(=O)c1ccc(C(F)(F)F)cn1)c1ccc(Cl)cc1`, the “growth inhibition” value was determined as 0.416.

With `Cc1ccc(S(=O)(=O)C=CC#N)cc1`, the “growth inhibition” value came out at 0.401.

Regarding `CCC1=C[C@@H]2CN(C1)Cc1c([nH]c3ccccc13)[C@@](C(=O)OC)(c1cc3c(cc1OC)N(C)[C@H]1[C@@](O)(C(=O)OC)[C@H](OC(C)=O)[C@]4(CC)C=CCN5CC[C@]31[C@@H]54)C2` [Vinorelbine (Navelbine)], the “growth inhibition” value stood at 0.967.

On to `Cc1cc(Nc2cc(N3CCN(C)CC3)nc(/C=C/c3ccccc3)n2)n[nH]1`, for which the “growth inhibition” value worked out at 0.23.

Consider `CN(N=O)C(=O)N[C@@H](C=O)[C@@H](O)[C@H](O)[C@H](O)CO` [Streptozotocin (Zanosar)], for which the “growth inhibition” value was found to be 0.38.
